Test results reported in PubChem BioAssay (NCI).
This is part of a sample that, as a whole, favours compounds with a hit. Of some 83,000 tested, about 20% had one in any assay.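 Assay: single dose, 48 h. Readout: percent growth (0 = no net growth; negative = cell death). Active: <10.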 Values without a mark were called inactive. Activity calls are given as the source filed them.

Legend:
Assay in all cases: NCI-60 one-dose screen, 48 h (100 = growth as untreated, 0 = no growth, -100 = all killed)
Conditions in all cases: 10 µM unless noted
[1] = test system: BT-549 breast
[2] = test system: MDA-MB-435 melanoma
[3] = test system: SW-620 colon
[4] = test system: MCF7 breast
[5] = test system: HCT-116 colon
[6] = test system: HCC-2998 colon
[7] = test system: KM12 colon

Row | Structure (SMILES) | growth [1] | growth [2] | growth [3] | growth [4] | growth [5] | growth [6] | growth [7]
1 | COc1ccccc1/C=C/C=N/NC1=NC2C(S1)N(C)C(=O)N2C (configuration not stated) | 67.8% | -57.1% (active) | 20.9% | 19.9% | 35.9% | 68.3% | 18.2%
2 | COC(=O)C(C)NS(=O)(=O)/N=C1\NC(=O)NC1=C(Cl)Cl (configuration not stated) | 109% | 105% | 124% | 98% | 102% | 113% | 105%
3 | OC1CCN(CCCOc2c3ccc(Cl)cc3nc3c2oc2ccc(Cl)cc23)CC1 | 46.6% | -70.4% (active) | -82.6% (active) | -79.7% (active) | 12.3% | 36.8% | -74.3% (active)
4 | CN(C)c1ccc(-c2c(NC(C)(C)C)nc3c(OCCc4ccccc4)cccn23)cc1 | 42.3% | 24% | 12.4% | 1.49% (active) | 8.37% (active) | 13% | 6.85% (active)
5 | COc1cc(/C=C/C(=O)c2cc(OC)c(OC)c(OC)c2)ccc1OCc1ccc(F)cc1 | 8.09% (active) | 52.9% | 16.9% | 10.8% | 5.57% (active) | 40.2% | 19%
6 | O=[N+]([O-])c1ccc(O)c2ncccc12 | 61.4% | 40% | 25.7% | 9.13% (active) | 21.4% | 44.5% | 22.2%
7 | Fc1ccc(-c2nc(C(Cl)Cl)nc3cc(-c4ccccc4)nn23)cc1 | 52.3% | 3.93% (active) | -35.7% (active) | 21.5% | 5.36% (active) | -34.7% (active) | -12% (active)
8 | [Cl][Ru].c1ccc(-c2cc(-c3ccccn3)nc(-c3ccccn3)c2)cc1.c1ccc(-c2ccnc3c2ccc2c(-c4ccccc4)ccnc23)cc1 | -94.6% (active) | -62.2% (active) | -56.7% (active) | -28.2% (active) | -79% (active) | -72.9% (active) | -70.8% (active)
9 | Cc1cc(C(NC(=O)CCCCCNc2cccc3c2C(=O)N(C2CCC(=O)NC2=O)C3=O)c2cccnc2)c(O)c2ncccc12 (configuration not stated) | -30.8% (active) | 30.7% | 13.3% | 12.2% | 24.8% | 2.27% (active) | 17.6%
10 | O=C(N/N=C/c1ccc([N+](=O)[O-])o1)c1[nH]c2ccc(Br)cc2c1-c1ccccc1 | -32.1% (active) | -40.8% (active) | 10.5% | 7.95% (active) | -8.73% (active) | 2.07% (active) | 15.3%
11 | CCN1C(=S)N(CC)C2C1N=C(SC)N2/N=C/C=C/c1ccccc1[N+](=O)[O-] (configuration not stated) | 107% | 94.4% | 99.4% | 76.9% | 82.2% | 112% | 97.6%
12 | N#Cc1c(-c2ccc(Cl)cc2)nc(SCc2ccc([N+](=O)[O-])cc2)nc1N1CCNCC1 | 89.6% | -63.3% (active) | -52.8% (active) | -43.9% (active) | -91.5% (active) | -40.1% (active) | -47.2% (active)
13 | CCCC(=O)NC(c1ccc(N(CC)CC)cc1)c1cc(C)c2cccnc2c1O (configuration not stated) | 29.9% | 34.8% | 31.4% | 14.3% | 16.8% | 33.9% | 29.6%
14 | CN(C)c1ccc(/C=C2\Cc3c(F)ccc(Br)c3C2=O)cc1 | 117% | 92.7% | 89.9% | 39.8% | 98.5% | 104% | 93.1%
15 | Cc1cccc(/C=C/c2nn3c(-c4ccco4)nnc3s2)c1 | 90.8% | 95.8% | 101% | 78.5% | 106% | 95% | 105%
16 | [Cl][Ru].c1ccc(-c2cccc(-c3ccccn3)n2)nc1.c1ccc(-c2ccnc3c2ccc2c(-c4ccccc4)ccnc23)cc1 | 7.88% (active) | 10.5% | 40.2% | 9.54% (active) | 36.9% | 31.3% | 8.28% (active)

Row | Structure (SMILES) | growth [1] | growth [2] | growth [3] | growth [4] | growth [5] | growth [6] | growth [7]
17 | O=C(c1ccc(O)cc1)C1[C@H](c2ccc(Cl)cc2)[C@@H](c2ccccc2)NC12C(=O)Nc1ccc(Cl)cc12 (some centres not stated) | 77.3% | 39.6% | 40.5% | 9.87% (active) | 14.5% | 18% | 24.4%
18 | CC(C)(C)Nc1nc2c(OCCc3ccccc3)cccn2c1-c1ccc(Cl)cc1 | 47.7% | 19.2% | 41% | 0.0476% (active) | 8.63% (active) | 24.7% | 32.7%
19 | Clc1ccc2c(NCCCN3CCOCC3)c3oc4ccccc4c3nc2c1 | 104% | 36% | 21.8% | 16.6% | 20.1% | 50.4% | 32%
20 | C[C@@H]1CN(c2ccc3ncc(C#Cc4cncc(C(=O)Nc5ccc(CN6CCN(C)CC6)c(C(F)(F)F)c5)c4)n3n2)C[C@H](C)O1 | -27.2% (active) | -90.1% (active) | -52.3% (active) | -64% (active) | -71.4% (active) | -30% (active) | -7.61% (active)
21 | CN1C(=S)N(C)C2C1NN=C1SC(c3ccccc3)=CC(=O)N12 (configuration not stated) | 98.1% | 74.2% | 105% | 96.1% | 98.8% | 106% | 98.3%
22 | Cc1cccc2sc(/N=C(\N)C(Br)Br)nc12 | 30.2% | 12.3% | -40.2% (active) | -13.3% (active) | -29.1% (active) | 4.99% (active) | 9.77% (active)
23 | CCN1CCN(/C(=N\c2sc(-c3ccccc3)nc2-c2ccccc2)c2ccccc2)CC1 | 90.9% | 88% | 84.9% | 67.3% | 62.4% | 77.1% | 59.8%
24 | N#Cc1ccc(/C=N/NC(=O)c2[nH]c3ccc(Br)cc3c2-c2ccccc2)s1 | -11.4% (active) | 1.78% (active) | 22.9% | 5.58% (active) | -18.9% (active) | 21.8% | 11%
25 | CCN(CC)c1ccc(C=O)c(OCc2cn(CC(=O)Nc3ccc(Cl)cc3)nn2)c1 | 81.4% | 79.8% | 85.6% | 52.9% | 47.3% | 86.1% | 70.4%
26 | COc1ccc(-c2nc3ccc(-c4nnc(SCC(=O)Nc5ccc(C(=O)/C=C/c6ccccc6)cc5)o4)cc3[nH]2)cc1OC | 94.1% | 106% | 104% | 78.3% | 89.7% | 123% | 99%
27 | COc1ccc2[nH]cc(-c3cc(N)n4nc(-c5c[nH]c6ccc(OC)cc56)cc4n3)c2c1 | 105% | -81.4% (active) | -16% (active) | 2.38% (active) | -88.2% (active) | -4.06% (active) | -37.8% (active)
28 | OC1CCN(CCCOc2c3ccc(Cl)cc3nc3c2oc2ccccc23)CC1 | -2.71% (active) | -76.3% (active) | -19.8% (active) | -32.1% (active) | -34.9% (active) | -68% (active) | -16.1% (active)
29 | C/C(=C(/c1ccc(Cl)cc1)c1ccc(OCCN)cc1)c1ccc(C)cc1 | 117% | 97.3% | 93.5% | 102% | 101% | 111% | 103%
30 | CN(C)c1ccc(/C=c2\sc3nc4ccccc4n3c2=O)cc1 | 118% | 101% | 102% | 70.3% | 105% | 107% | 104%
31 | COc1cc(-c2nc3ccc(-c4nnc(SCC(=O)Nc5ccc(C(C)=O)cc5)o4)cc3[nH]2)cc(OC)c1OC | 108% | 108% | 101% | 92.6% | 106% | 112% | 101%
